# Inconclusive results are not listed. Where a call stands in place of a potency, no number is given. A number with no mark means an inactive call. Activity calls are given as the source filed them. The call rests on the fitted dose curve; in most records, active means well fitted curve in the direction sought with a large enough effect; inconclusive means small, poorly fitted or top-dose-only effect, or another doubt; inactive means no such curve, though single readings can be large; an effect the other way counts as inactive or inconclusive.
# What was measured:
# CRL-7250 = normal cell line; assay: Cytotoxic Profiling of Annotated Libraries Using Quantitative High-Throughput Screening (AID 1296008); settings: Five cell lines viability, CellTiter-Glo ATP luminescence, 48-72 h; max response: hits give low values; further: nearly all actives have a fitted effect of over 60% in size; further: potency means the concentration at half of the fitted maximal effect
# In short: (§1)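 Compounds were pin-transferred onto cells and incubated 48 or 72 hr at 37 degree Celsius, 95% humidity. CellTiter-Glo was added, plates sat 10 min at room temperature, then ATP-coupled luminescence was imaged as the viability read-out.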
# HEK293 = assay: as above; settings: Five cell lines viability, CellTiter-Glo ATP luminescence, 48-72 h; max response: hits give low values
# In short: as §1
# HaCat = assay: as above; settings: Five cell lines viability, CellTiter-Glo ATP luminescence, 48-72 h; max response: hits give low values
# In short: as §1
# KB-3-1 = assay: as above; settings: Five cell lines viability, CellTiter-Glo ATP luminescence, 48-72 h; max response: hits give low values
# In short: as §1
# NIH3T3 [1] = assay: as above; settings: Five cell lines viability, CellTiter-Glo ATP luminescence, 48-72 h; max response: hits give low values
# In short: as §1
# NIH3T3 [2] = assay: qHTS assay to identify novel small-molecules to repurpose for Merkel cell carcinoma treatment (AID 1296009); settings: MCC and control cell lines, CellTiter-Glo viability, 72 h; at 44.8 µM (top of the series) unless noted; further: nearly all actives have a fitted effect of over 60% in size
# In short: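 Viability readout: ATP luminescence (CellTiter-Glo) after 72 hr drug exposure at 37 degree celsius. Dose-response format was 8 points for NPC and 11 points for MIPE; data normalized to in-plate controls.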
# CASKI = assay: Primary qHTS to identify gynecologic anti-cancer compounds using libraries of approved drugs and bioactive compounds (AID 1345084); settings: Gynecologic cancer cell panel viability, ATPlite luminescence, 48 h; series mostly up to 57.5 µM; further: nearly all actives have a fitted effect of over 55% in size; further: potency means the concentration at half of the fitted maximal effect
# In short: (§2)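 Cytotoxicity screen measuring ATP content by luciferase luminescence. Each compound is applied at five concentrations for 48 h at 37 C with 5% CO2.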
# HeLa = assay: as above; settings: Gynecologic cancer cell panel viability, ATPlite luminescence, 48 h; series mostly up to 57.5 µM
# In short: as §2
# Hek293T = assay: as above; settings: Gynecologic cancer cell panel viability, ATPlite luminescence, 48 h, control line for the selectivity index; series mostly up to 57.5 µM
# In short: as §2
# JEG-3 = assay: as above; settings: Gynecologic cancer cell panel viability, ATPlite luminescence, 48 h; series mostly up to 57.5 µM
# In short: as §2
# C33A = assay: as above; settings: Gynecologic cancer cell panel viability, ATPlite luminescence, 48 h; series mostly up to 57.5 µM
# In short: as §2
# Es-2 = assay: as above; settings: Gynecologic cancer cell panel viability, ATPlite luminescence, 48 h; series mostly up to 57.5 µM
# In short: as §2
# CAOV3 = assay: as above; settings: Gynecologic cancer cell panel viability, ATPlite luminescence, 48 h; series mostly up to 57.5 µM
# In short: as §2
# SC27B = assay: qHTS profiling for inhibitors of Plasmodium falciparum proliferation (AID 504749); further: nearly all actives have a fitted effect of over 60% in size; settings: P. falciparum in erythrocytes, SYBR Green DNA, 72 h; series mostly up to 28.7 µM
# In short: (§3)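 Quantitative HTS: compounds pinned into medium, infected erythrocytes added (0.3% parasitemia, 2.5% hematocrit), 72 h culture at 37 C under 5% CO2. Saponin/Triton lysis with SYBR Green I, overnight RT, then fluorescence read.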
# TAB109 = assay: as above; settings: P. falciparum in erythrocytes, SYBR Green DNA, 72 h; series mostly up to 28.7 µM
# In short: as §3
# TAB113 = assay: as above; settings: P. falciparum in erythrocytes, SYBR Green DNA, 72 h; series mostly up to 28.7 µM
# In short: as §3
# TAB165 = assay: as above; settings: P. falciparum in erythrocytes, SYBR Green DNA, 72 h; series mostly up to 28.7 µM
# In short: as §3
# W2 = assay: as above; settings: P. falciparum in erythrocytes, SYBR Green DNA, 72 h; series mostly up to 28.7 µM
# In short: as §3
smiles,measurement,setting,value
Cc1nnc(-c2ccc3occ(-c4ccc(S(C)=O)cc4)c3c2)o1 (centres undefined),outcome,CRL-7250,inactive
same,max response,HEK293,-3.27%
same,max response,HaCat,-2.4%
same,outcome,KB-3-1,inactive
same,outcome,NIH3T3 [1],inactive
same,outcome,NIH3T3 [2],inactive
same,outcome,CASKI,inactive
same,Potency,HeLa,inactive
same,Potency,Hek293T,inactive
same,Potency,JEG-3,inactive
C=C(C)C(O)COc1ccc(CC(=O)O)cc1 (centres undefined),max response,CRL-7250,-8.29%
same,max response,HEK293,2.49%
same,max response,HaCat,-1.96%
same,outcome,KB-3-1,inactive
same,outcome,NIH3T3 [1],inactive
same,outcome,NIH3T3 [2],inactive
same,Potency,C33A,inactive
same,outcome,CASKI,inactive
same,Potency,Es-2,inactive
same,Potency,HeLa,inactive
same,Potency,Hek293T,inactive
same,Potency,JEG-3,inactive
O=C(/C=C/c1ccc(O)c(O)c1)O[C@H]1[C@H](OC2CCCCC2O)O[C@H](CO)[C@@H](O)[C@@H]1O (some centres undefined),max response,CRL-7250,-3.22%
same,max response,HEK293,-0.453%
same,max response,HaCat,-16.7%
same,max response,KB-3-1,-3.21%
same,outcome,NIH3T3 [1],inactive
same,Potency,C33A,inactive
same,Potency,CAOV3,inactive
same,outcome,CASKI,inactive
same,Potency,Es-2,inactive
same,Potency,HeLa,11.2 µM (active)
same,Potency,Hek293T,inactive
same,Potency,JEG-3,inactive
O=C(O)CCc1cc2ccoc2cc1O[C@@H]1O[C@H](CO)[C@@H](O)[C@H](O)[C@H]1O,outcome,CRL-7250,inactive
same,max response,HEK293,1.52%
same,max response,HaCat,0.684%
same,outcome,KB-3-1,inactive
same,outcome,NIH3T3 [1],inactive
same,outcome,NIH3T3 [2],inactive
same,Potency,C33A,inactive
same,Potency,CAOV3,inactive
same,Potency,Es-2,inactive
same,Potency,HeLa,inactive
same,Potency,Hek293T,inactive
same,Potency,JEG-3,inactive
C=CC(C)(CCC=C(C)C)O[C@@H]1O[C@H](CO)[C@@H](O)[C@H](O)[C@H]1O (some centres undefined),max response,CRL-7250,-23.7%
same,max response,HEK293,-6.28%
same,max response,HaCat,-2.03%
same,max response,KB-3-1,6.36%
same,outcome,NIH3T3 [1],inactive
same,outcome,NIH3T3 [2],inactive
same,Potency,C33A,inactive
same,outcome,CASKI,inactive
same,Potency,Es-2,inactive
same,Potency,HeLa,inactive
same,Potency,Hek293T,inactive
same,Potency,JEG-3,inactive
COc1ccc(OC)c(C2C(C#N)=C(N)Oc3n[nH]c(-c4ccc5ccccc5c4)c32)c1 (centres undefined),outcome,CRL-7250,inactive
same,max response,HEK293,0.943%
same,max response,HaCat,-8.38%
same,outcome,KB-3-1,inactive
same,outcome,NIH3T3 [1],inactive
same,outcome,NIH3T3 [2],inactive
same,Potency,C33A,inactive
same,outcome,CASKI,inactive
same,Potency,Es-2,inactive
same,Potency,HeLa,inactive
same,Potency,Hek293T,inactive
same,Potency,JEG-3,inactive
C[C@]12CCC[C@](C)(C(=O)O)C1CCC13CC(CO)C(CCC12)C3 (some centres undefined),max response,CRL-7250,-1.66%
same,max response,HEK293,2.28%
same,max response,HaCat,-11.1%
same,max response,KB-3-1,8.03%
same,outcome,NIH3T3 [1],inactive
same,Potency,C33A,inactive
same,Potency,CAOV3,inactive
same,outcome,CASKI,inactive
same,Potency,Es-2,inactive
same,Potency,HeLa,inactive
same,Potency,Hek293T,inactive
same,Potency,JEG-3,inactive
Cc1ccccc1-c1cc(N2CCN(C)CC2)ncc1N(C)C(=O)C(C)(C)c1cc(C(F)(F)F)cc(C(F)(F)F)c1,max response,CRL-7250,1.9%
same,max response,HEK293,-6.53%
same,max response,HaCat,-0.694%
same,max response,KB-3-1,-5.47%
same,outcome,NIH3T3 [1],inactive
same,Potency,C33A,inactive
same,Potency,CAOV3,inactive
same,outcome,CASKI,inactive
same,Potency,Es-2,inactive
same,Potency,HeLa,inactive
same,Potency,Hek293T,inactive
same,Potency,JEG-3,inactive
O=C(C[C@@H]1C(C(=O)O)=CO[C@@H](O[C@@H]2O[C@H](CO)[C@@H](O)[C@H](O)[C@H]2O)/C1=C\CO)OCCc1ccc(O)cc1,max response,CRL-7250,1.31%
same,max response,HEK293,1.44%
same,max response,HaCat,-0.66%
same,outcome,KB-3-1,inactive
same,outcome,NIH3T3 [1],inactive
same,outcome,NIH3T3 [2],inactive [at 17.4 µM]
same,Potency,C33A,inactive
same,outcome,CASKI,inactive
same,Potency,Es-2,inactive
same,Potency,HeLa,inactive
same,Potency,Hek293T,inactive
same,Potency,JEG-3,inactive
CC1CC=C2C1CC1(O)C(=O)CC2(C)C1(C)CO (centres undefined),outcome,CRL-7250,inactive
same,max response,HEK293,-7.63%
same,max response,HaCat,4.08%
same,outcome,KB-3-1,inactive
same,outcome,NIH3T3 [1],inactive
same,Potency,C33A,inactive
same,Potency,CAOV3,inactive
same,outcome,CASKI,inactive
same,Potency,Es-2,inactive
same,Potency,HeLa,inactive
same,Potency,Hek293T,inactive
same,Potency,JEG-3,inactive
CCOC(=O)C(CCc1ccccc1)NC(C)C(=O)N1Cc2ccccc2CC1C(=O)O (centres undefined),outcome,SC27B,inactive
same,outcome,TAB109,inactive
same,outcome,TAB113,inactive
same,outcome,TAB165,inactive
same,outcome,W2,inactive
same,max response,CRL-7250,-6.01%
same,max response,HEK293,-4.89%
same,max response,HaCat,-10.9%
same,max response,KB-3-1,-4.78%
same,outcome,NIH3T3 [1],inactive
same,Potency,C33A,inactive
same,Potency,CAOV3,inactive
same,outcome,CASKI,inactive
same,Potency,Es-2,inactive
same,Potency,HeLa,inactive
same,Potency,Hek293T,inactive
same,Potency,JEG-3,inactive
Cc1ccc(C)c(NC(=O)CNS(=O)(=O)c2ccc3[nH]c(=O)oc3c2)c1,outcome,CRL-7250,inactive
same,max response,HEK293,-17.1%
same,max response,HaCat,-0.793%
same,max response,KB-3-1,8.68%
same,outcome,NIH3T3 [1],inactive
same,outcome,NIH3T3 [2],inactive
same,Potency,C33A,inactive
same,Potency,CAOV3,inactive
same,Potency,Es-2,inactive
same,Potency,HeLa,inactive
same,Potency,Hek293T,inactive
same,Potency,JEG-3,inactive
O=C(Nc1cc(-c2ccccc2)nn1-c1ccccc1F)c1ccc([N+](=O)[O-])cc1,max response,CRL-7250,-9.65%
same,Potency,HEK293,23.1 µM (active)
same,max response,HaCat,2.32%
same,max response,KB-3-1,-2.53%
same,outcome,NIH3T3 [1],inactive
same,outcome,NIH3T3 [2],inactive
same,Potency,C33A,inactive
same,outcome,CASKI,inactive
same,Potency,Es-2,inactive
same,Potency,HeLa,inactive
same,Potency,Hek293T,inactive
same,Potency,JEG-3,inactive

# Source: PubChem BioAssay (NCATS)
